A short description of assay [1]: Nuclear factor erythroid 2-related factor 2/antioxidant responsive element (Nrf2/ARE) small molecule agonists: qHTS cell viability counter screen in human keratinocytes (AID 1919968; active = well fitted curve in the direction sought with a large enough effect in the repeat runs; an effect the other way counts as inactive or inconclusive; note: nearly all actives have a fitted effect of over 55% in size; note: potency is the fitted concentration of half-maximal effect). In a few lines:
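HaCaT ARE reporter line, 1,500 cells/well; 5 h settle, 37 C/5% CO2; cpd in DMSO pinned; 23 h exposure; CellTiter-Fluor, 1 h; fluorescence.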

Assay [2] in a line: Nuclear factor erythroid 2-related factor 2/antioxidant responsive element (Nrf2/ARE) small molecule agonists: luciferase reporter gene qHTS assay in human keratinocytes (AID 1919969). Note: nearly all actives have a fitted effect of over 35% in size.
For assay [3], the target named is Gonadotropin-releasing hormone receptor (Homo sapiens) (UniProt P30968). As to the kind of experiment: Human gonadotropin-releasing hormone receptor (GnRHR) small molecule agonists, calcium flux assay in GnRHR-HEK293 cells (AID 1920063). Note: nearly all actives have a fitted effect of over 35% in size. The method, boiled down: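 GnRHR-HEK293, 1500 cells/well, 18 h 37 C/5% CO2; Ca dye 1 h 37 C; cpd pinned (DMSO), agonist mode; kinetic FL 480/540, 3 min, 1 s reads; 15 conc, n=3.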
Chain of Gonadotropin-releasing hormone receptor (Homo sapiens) (P30968 whole entry, looked up): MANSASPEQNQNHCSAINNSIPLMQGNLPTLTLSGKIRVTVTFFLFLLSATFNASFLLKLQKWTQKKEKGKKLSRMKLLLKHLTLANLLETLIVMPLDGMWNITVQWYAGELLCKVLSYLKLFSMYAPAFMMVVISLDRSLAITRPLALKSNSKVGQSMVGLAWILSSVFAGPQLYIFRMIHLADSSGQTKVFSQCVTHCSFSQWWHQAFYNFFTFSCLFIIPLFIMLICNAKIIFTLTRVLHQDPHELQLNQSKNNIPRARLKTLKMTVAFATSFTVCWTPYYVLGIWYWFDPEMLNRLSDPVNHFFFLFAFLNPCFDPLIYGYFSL

Assay [4] addresses KiSS-1 receptor (Homo sapiens) (UniProt Q969F8). As to the kind of experiment: Human kisspeptin (KISS1R) small molecule agonists, calcium flux assay in KISS1R-HEK293 cells (AID 1920064; active = well fitted curve in the direction sought with a large enough effect in the repeat runs; an effect the other way counts as inactive or inconclusive). The method, boiled down:
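Stable human KISS1R HEK293 line; 18 h plating, 37 C/5% CO2; calcium dye 1 h 37 C; compound pin transfer; kinetic fluorescence Ex/Em 480/540, 3 min.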

A short description of assay [5]: G protein-coupled receptor (GPCR) small molecule agonists, calcium flux assay: HEK293 wild type cell line counter screen (AID 1920065). In a few lines:
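Kinetic fluorescence at Ex/Em 480/540, recorded every second over 3 min, served as the read-out after compound addition. Each compound was tested at 15 concentrations in triplicate on cells pre-loaded with calcium dye for 1 h.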

A short description of assay [6]: p53 small molecule agonists, cell-based qHTS assay with human liver microsomes (AID 1963577). The method, boiled down:
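Fluorescence of the beta-lactamase reporter in p53RE-bla cells, detected with LiveBLAzer substrate (2 h, room temperature, dark), served as the read-out after 16 h compound exposure at 37 C with human liver microsomes and NADPH, each 0.5 mg/mL final.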

Assay [7] is described as follows: p53 small molecule agonists, cell-based qHTS assay with rat liver microsomes (AID 1963578). The method, boiled down: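 Cells carrying a p53 response element–beta-lactamase reporter were plated and rested 5 h, then dosed with compound in DMSO plus rat liver microsomes and NADPH, each at 0.5 mg/mL final. After 16 h at 37 C, LiveBLAzer substrate was added for 2 h.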

A short description of assay [8]: p53 small molecule agonists, cell-based qHTS assay with human liver microsomes: qHTS cell viability counter screen (AID 1963579). Note: nearly all actives have a fitted effect of over 45% in size. The method, boiled down:
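Cytotoxicity counter screen: p53RE-bla, 4,000 cells/well; 5 h settle, 37 C/5% CO2; cpd + HLM 0.5 mg/mL + NADPH 0.5 mg/mL (final); 16 h, 37 C; CellTiter-Glo, 30 min RT, luminescence.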

A short description of assay [9]: p53 small molecule agonists, cell-based qHTS assay with rat liver microsomes: qHTS cell viability counter screen (AID 1963580). Note: nearly all actives have a fitted effect of over 45% in size. Note: potency is the fitted concentration of half-maximal effect. In a few lines: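 p53RE-bla HCT-116 cells (4,000/well) rested 5 h at 37 C, then given Tox21 compounds in DMSO with rat liver microsomes (0.5 mg/mL final) plus NADPH (0.5 mg/mL final) for 16 h at 37 C. Viability read by CellTiter-Glo luminescence after 30 min at room temperature.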

The nature of assay [10]: p53 small molecule agonists, cell-based qHTS assay: qHTS cell viability counter screen (AID 1963581). Note: nearly all actives have a fitted effect of over 45% in size. The method, boiled down: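 HCT-116 p53RE-bla cells, 4,000/well, plated 5 h before compound pin transfer; 16 h at 37 C; bla substrate 2 h RT; then CellTiter-Glo, 30 min RT, luminescence.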
A short description of assay [11]: p53 small molecule agonists, cell-based qHTS assay (AID 1963582; active = well fitted activation curve with a large enough effect in the signal ratio in the repeat runs, not every such curve was filed as active; the % refers to the signal ratio). In a few lines: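 Reporter line: p53RE-bla. Pre-incubation 5 h, 37 C, 5% CO2; compound (DMSO, pin tool) 16 h, 37 C; B/G FRET substrate 2 h RT; fluorescence intensity read.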
Assay [12] addresses 5-hydroxytryptamine receptor 2A (Homo sapiens) (UniProt P28223). In words: 5-hydroxytryptamine receptor 2A (HTR2A) small molecule antagonists, cell-based qHTS assay (AID 1963586). Note: nearly all actives have a fitted effect of over 45% in size. In a few lines:
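Antagonist-mode intracellular calcium assay: DOI (4 nM) added after 5 min compound pre-incubation at room temperature to dye-loaded HTR2A-CHO cells. Fluorescence followed for 3 min, sampled every second.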

For assay [13] the target is unchanged. In words: 5-hydroxytryptamine receptor 2A (HTR2A) small molecule agonists, cell-based qHTS assay (AID 1963587). Note: nearly all actives have a fitted effect of over 30% in size. The method, boiled down:
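HTR2A-CHO cells, plated 18 h at 37 C/5% CO2, dye-loaded 1 h at 37 C; compounds in DMSO added by pin tool (agonist mode). Intracellular calcium flux read as kinetic fluorescence on FDSS over 2 min at 1 s intervals.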

The target in assay [14] is Muscarinic acetylcholine receptor M1 (Homo sapiens) (UniProt P11229). As to the kind of experiment: Cholinergic receptor muscarinic 1 (CHRM1) small molecule antagonists, cell-based qHTS assay (AID 1963588). Note: nearly all actives have a fitted effect of over 40% in size. Note: potency is the fitted concentration of half-maximal effect. In a few lines: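 CHRM1-CHO calcium-flux assay, antagonist mode. Cells were seeded 18 h, dye-loaded 1 h at 37 C and given compound for 5 min at RT, then acetylcholine was added at 50nM. FDSS fluorescence was read 3 min; 15 concentrations, three runs.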
Chain of Muscarinic acetylcholine receptor M1 (Homo sapiens) (P11229 whole entry, looked up): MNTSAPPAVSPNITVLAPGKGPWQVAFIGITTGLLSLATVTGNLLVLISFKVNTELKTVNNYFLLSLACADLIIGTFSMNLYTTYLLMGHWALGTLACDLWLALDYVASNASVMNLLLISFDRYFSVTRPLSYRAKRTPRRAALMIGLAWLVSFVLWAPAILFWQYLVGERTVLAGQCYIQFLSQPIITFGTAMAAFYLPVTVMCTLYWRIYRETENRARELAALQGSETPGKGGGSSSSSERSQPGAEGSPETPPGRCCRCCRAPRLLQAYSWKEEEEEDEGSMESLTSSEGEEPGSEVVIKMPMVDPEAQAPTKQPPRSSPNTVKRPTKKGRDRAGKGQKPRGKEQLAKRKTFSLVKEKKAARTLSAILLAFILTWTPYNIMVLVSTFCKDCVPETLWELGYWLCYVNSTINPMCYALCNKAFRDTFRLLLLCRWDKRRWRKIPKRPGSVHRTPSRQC

Assay [15] has the same target. In words: Cholinergic receptor muscarinic 1 (CHRM1) small molecule agonists, cell-based qHTS assay (AID 1963589). Note: nearly all actives have a fitted effect of over 35% in size. In a few lines: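 Human M1 in stable CHO line; 18 h plating, 1 h dye load 37 C; cpd added (agonist mode); Ca2+ fluorescence kinetic read, 1 s intervals; 15 conc, 3 runs.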
Assay [16] is described as follows: cAMP Responsive Elements (CRE) small molecule agonists, cell-based qHTS assay (AID 1963590). In a few lines: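 HEK 293T CRE-bla, 2,000 cells/well, 18 h preincubation 37 C/5% CO2; cpds (DMSO) pinned, 3 h; LiveBLAzer B/G FRET substrate, 2 h RT.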
Assay [17] in a line: cAMP Responsive Elements (CRE) small molecule antagonists, cell-based qHTS assay (AID 1963591; active = well fitted inhibition curve with a large enough effect in the signal ratio in the repeat runs, not every such curve was filed as active; the % refers to the signal ratio). In a few lines:
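Beta-lactamase reporter read by FRET substrate (LiveBLAzer B/G) after 2 h at room temperature. CRE-bla HEK293T cells had received compound plus 0.25 uM (final) NKH477 for 3 h at 37 °C.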

Assay [18] deals with D(2) dopamine receptor (Homo sapiens) (UniProt P14416). As to the kind of experiment: Dopamine D2 receptor (DRD2) small molecule agonists, cell-based qHTS assay (AID 1963594). Note: nearly all actives have a fitted effect of over 35% in size. The method, boiled down:
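HEK293 cells stably expressing DRD2 were cultured 24 h at 37 C, then given Ro20-1724 (0.1 mM final) and compounds for 10 min at room temperature. NKH477 (200nM) was then added for 30 min. cAMP was read by HTRF.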

For assay [19] the target is unchanged. In words: Dopamine D2 receptor (DRD2) small molecule antagonists, cell-based qHTS assay (AID 1963595; active = well fitted inhibition curve with a large enough effect in the signal ratio in the repeat runs, with a control signal flat; the % refers to the signal ratio). The method, boiled down:
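Human DRD2 antagonist qHTS measuring cAMP by HTRF. The cells are exposed to compound for 10 min, then to NKH477 (200 nM) and quinpirole (12 nM) for 30 min at RT, with Ro20-1724 (0.1 mM) present throughout.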

The target in assay [20] is Beta-2 adrenergic receptor (Homo sapiens) (UniProt P07550). In words: Adrenergic beta2 receptor (ADRB2) small molecule antagonists, cell-based qHTS assay (AID 1963592). Note: series mostly up to about 92 µM; nearly all actives have a fitted effect of over 50% in size. The method, boiled down: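 Cells (CHO, stable ADRB2 overexpression) incubated 18-20hr at 37C; compounds added from DMSO; agonist mix (1nM isoproterenol, 100uM IBMX, 25uM Ro-20-1724) added; 0.5hr RT; d2-cAMP and anti-cAMP-cryptate added; 1hr RT; 665/615 nm read.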
Chain of Beta-2 adrenergic receptor (Homo sapiens) (P07550 whole entry, looked up): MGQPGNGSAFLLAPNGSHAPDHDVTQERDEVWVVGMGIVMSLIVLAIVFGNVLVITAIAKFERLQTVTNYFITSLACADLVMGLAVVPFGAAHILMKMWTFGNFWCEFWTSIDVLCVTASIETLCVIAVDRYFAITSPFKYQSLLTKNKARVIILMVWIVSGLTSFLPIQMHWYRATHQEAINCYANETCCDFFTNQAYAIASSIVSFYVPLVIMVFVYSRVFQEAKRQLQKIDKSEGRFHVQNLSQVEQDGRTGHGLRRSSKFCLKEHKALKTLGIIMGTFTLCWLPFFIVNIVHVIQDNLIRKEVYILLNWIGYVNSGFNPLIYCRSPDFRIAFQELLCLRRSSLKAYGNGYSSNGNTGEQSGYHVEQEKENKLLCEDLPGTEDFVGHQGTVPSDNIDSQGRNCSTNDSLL

The structures appear in SMILES notation. “And” between values parts separate entries of the source, which are not always exact repeats. Equal entries are not always repeated. Inconclusive results are not listed. Some structures have more than one record in an assay (separate samples or runs), and their calls can disagree. The source made the active and inactive calls. Unless noted, calls come from the whole dose curve.

This is an account of results in PubChem BioAssay (Tox21).

Chain of D(2) dopamine receptor (Homo sapiens) (P14416 whole entry, looked up): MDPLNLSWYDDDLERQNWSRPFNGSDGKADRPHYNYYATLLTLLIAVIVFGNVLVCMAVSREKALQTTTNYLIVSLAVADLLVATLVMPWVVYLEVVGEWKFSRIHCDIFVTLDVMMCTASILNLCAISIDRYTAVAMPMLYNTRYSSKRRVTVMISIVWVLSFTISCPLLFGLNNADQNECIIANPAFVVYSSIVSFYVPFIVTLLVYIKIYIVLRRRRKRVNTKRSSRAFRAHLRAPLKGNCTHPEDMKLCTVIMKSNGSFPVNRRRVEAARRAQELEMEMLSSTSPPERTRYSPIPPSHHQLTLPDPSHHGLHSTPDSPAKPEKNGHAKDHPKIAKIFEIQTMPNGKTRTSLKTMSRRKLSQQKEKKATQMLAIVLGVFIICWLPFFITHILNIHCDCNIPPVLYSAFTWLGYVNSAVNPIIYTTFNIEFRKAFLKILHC
Chain of KiSS-1 receptor (Homo sapiens) (Q969F8 whole entry, looked up): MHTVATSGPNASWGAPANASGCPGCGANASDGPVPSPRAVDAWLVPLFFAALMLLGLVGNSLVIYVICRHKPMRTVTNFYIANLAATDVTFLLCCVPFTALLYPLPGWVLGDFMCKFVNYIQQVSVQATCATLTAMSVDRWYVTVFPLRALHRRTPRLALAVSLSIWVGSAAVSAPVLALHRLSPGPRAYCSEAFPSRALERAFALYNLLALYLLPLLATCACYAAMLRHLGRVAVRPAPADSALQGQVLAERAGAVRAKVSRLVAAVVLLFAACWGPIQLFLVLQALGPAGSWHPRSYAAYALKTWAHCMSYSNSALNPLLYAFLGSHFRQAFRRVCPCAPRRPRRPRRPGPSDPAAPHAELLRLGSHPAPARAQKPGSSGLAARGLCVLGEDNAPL
Chain of 5-hydroxytryptamine receptor 2A (Homo sapiens) (P28223 whole entry, looked up): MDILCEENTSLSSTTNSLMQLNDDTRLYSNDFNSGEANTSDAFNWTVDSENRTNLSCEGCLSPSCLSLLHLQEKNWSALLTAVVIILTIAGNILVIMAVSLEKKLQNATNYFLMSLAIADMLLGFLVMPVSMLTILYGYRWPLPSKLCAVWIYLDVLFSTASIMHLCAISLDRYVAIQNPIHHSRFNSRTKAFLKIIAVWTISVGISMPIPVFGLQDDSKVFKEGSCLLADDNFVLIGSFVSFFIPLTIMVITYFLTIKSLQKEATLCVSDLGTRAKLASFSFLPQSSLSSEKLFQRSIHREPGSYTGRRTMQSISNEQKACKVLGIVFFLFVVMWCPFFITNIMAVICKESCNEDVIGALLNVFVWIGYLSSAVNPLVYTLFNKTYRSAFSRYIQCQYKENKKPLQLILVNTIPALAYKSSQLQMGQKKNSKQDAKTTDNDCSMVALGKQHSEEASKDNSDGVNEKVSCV

For the molecule `CC(=O)CC/C=C(\C)CCC=C(C)C`, the Potency result in assay [1], in [2], in assay [3], in assay [4], in assay [5] and in [6] was “inactive” in each case. The Potency result in assay [7], in [8], in [9], in assay [10], in assay [11] and in assay [12] was “inactive” in each case. For the same molecule, the Potency entry in [13], in assay [14], in assay [15], in assay [16], in assay [17] and in assay [18] was “inactive” in each case. In addition, in [19], the Potency result was “inactive”.
For `OC[C@H]1O[C@H](O[C@]2(CCl)O[C@H](CCl)[C@@H](O)[C@@H]2O)[C@H](O)[C@@H](O)[C@H]1Cl`, the Potency result in assay [1], in assay [2], in assay [3], in assay [4], in [5] and in assay [6] was “inactive” in each case. In addition, the Potency entry in assay [7], in assay [8], in assay [9], in assay [10], in assay [11] and in assay [12] was “inactive” each time. In addition, the Potency entry in assay [13], in [14], in [15], in assay [16], in [17] and in assay [18] was “inactive” throughout. In assay [19], the Potency result is “inactive”.
For the molecule `CC1=CC(=O)CC(C)(C)C1`, the Potency in assay [1] is 2.5 µM (active) and inactive; in assay [9] it was 16.7 µM (active) and inactive. In addition, the Potency entry in [2], in assay [3], in assay [4], in assay [5], in [6] and in assay [7] was “inactive” in each case. Moreover, the Potency result in assay [8], in assay [10], in assay [11], in [12], in assay [13] and in assay [14] was “inactive” in each case. Moreover, the Potency result in assay [15], in assay [17], in assay [20] and in assay [19] was “inactive” each time.
In the case of `CN(C)CCOC(C)(c1ccccc1)c1ccccn1` (stereo unspecified), the Potency entry in assay [1], in assay [2], in [3], in [4], in assay [5] and in assay [6] was “inactive” each time. For the same molecule, the Potency result in [7], in assay [8], in [9], in assay [10], in [11] and in assay [12] was “inactive” throughout. Besides, the Potency result in assay [13], in assay [15], in assay [16], in [17], in [20] and in assay [18] was “inactive” each time. Besides, the Potency entry in [19] was “inactive”. Also, the Potency in assay [14] is 18.8 µM (active) and 4.1 µM (active).
As to `Cc1ccc(C(C)C)c(O)c1`, the Potency entry in [1], in assay [2], in assay [3], in assay [4], in assay [5] and in assay [6] was “inactive” throughout. Also, the Potency result in [7], in assay [8], in assay [9], in [10], in assay [11] and in assay [12] was “inactive” in each case. The Potency result in assay [13], in assay [14], in assay [15], in assay [16], in assay [17] and in [20] was “inactive” each time. For the same molecule, the Potency entry in assay [18] and in assay [19] was “inactive” in each case.
For `CCCCCCCC(=O)O`, the Potency entry in assay [1], in assay [2], in assay [3], in assay [4], in assay [5] and in assay [6] was “inactive” in each case. In addition, the Potency result in assay [7], in [8], in assay [9], in assay [10], in [11] and in [12] was “inactive” each time. In addition, the Potency entry in assay [13], in assay [14], in [15], in assay [16], in assay [17] and in assay [20] was “inactive” throughout. Also, the Potency result in assay [18] and in [19] was “inactive” throughout.
As for `NCCS(=O)(=O)O`, the Potency result in [1], in assay [2], in assay [3], in assay [4], in assay [5] and in assay [6] was “inactive” throughout. Further, the Potency result in assay [7], in [8], in assay [9], in assay [10], in assay [11] and in assay [12] was “inactive” each time. The Potency result in assay [13], in [14], in assay [15], in assay [16], in assay [17] and in assay [20] was “inactive” in each case. Also, the Potency entry in [18] and in [19] was “inactive” each time.
On to `CC1COC(=O)O1` (stereo unspecified), for which the Potency entry in assay [1], in [2], in assay [3], in assay [4], in assay [5] and in [6] was “inactive” throughout. For the same molecule, the Potency entry in [7], in [8], in [9], in assay [10], in assay [11] and in [12] was “inactive” each time. Moreover, the Potency result in [13], in assay [14], in assay [15], in assay [16], in assay [17] and in assay [20] was “inactive” throughout. Besides, the Potency entry in assay [18] and in assay [19] was “inactive” each time.
